# PubChem BioAssay AID504834 (National Center for Advancing Translational Sciences (NCATS), 2011)
# Hit rate of the full screen: of about 320,000 compounds, about 22,000 (6.9%) were called active. Inconclusive results (about 27%) are left out. The sample holds actives, similar compounds and a random draw of the others, so the mix is not that of the screen. The call rests on the fitted dose curve; in most records, active means well fitted inhibition curve with a large enough effect; inconclusive means small, poorly fitted or top-dose-only effect, or another doubt; inactive means no such curve, though single readings can be large or run the other way.
# Assay: Primary qHTS for delayed death inhibitors of the malarial parasite plastid, 96 hour incubation
# Settings: P. falciparum luciferase reporter growth; series mostly up to 28.7 µM; activity change, negative = inhibition: at the top concentration
# How it was run: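 Two parasite generations (96 h, 37 C, 5% CO2) of compound exposure in infected erythrocytes (0.05% parasitemia, 2% hematocrit). Luciferase-reporter P. falciparum; decreased luminescence indicates inhibited growth, aimed at apicoplast-acting delayed death.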
# On the % scale 0 is the no-effect control and ±100 the full control effect; potency means the concentration at half of the fitted maximal effect.
SMILES,"activity change, negative = inhibition",Potency
O=C(CN1C(=O)S/C(=C\c2ccccc2Cl)C1=O)NC1C=CS(=O)(=O)C1 (stereo not drawn),3.43% (inactive),–
COc1ccc(NC(=O)COC(=O)c2n[nH]c3ccccc23)c(OC)c1,11.9% (inactive),–
CCNc1nc(Oc2ccc(C(=O)OC)cc2)nc(N2CCOCC2)n1,-8.27% (inactive),–
Cc1cccc(C2=N/C(=C/c3cccs3)C(=O)O2)c1,-19.3% (inactive),–
COc1ccc(CN2CCN(Cc3ccc(OC)c(OC)c3OC)CC2)cc1,-5.74% (inactive),–
Cc1ccc(-c2noc(CCC(=O)Nc3ccccc3N3CCN(C)CC3)n2)cc1,-10.9% (inactive),–
C/C(=N\NC(=O)CC(C)C)c1c(C(F)(F)F)[nH]n(-c2nc3ccccc3s2)c1=O,0% (inactive),–
CCc1ccccc1NC(=O)Cc1cn(C)c2ccccc12,–,13.1 µM (active)
CC(=O)NS(=O)(=O)c1ccc2c(c1)Cc1cc(S(=O)(=O)NC(C)=O)ccc1-2,-26.1% (inactive),–
OC(c1nc2ccccc2[nH]1)C(O)C(O)C(O)c1nc2ccccc2[nH]1 (stereo not drawn),30.2% (inactive),–
COc1ccccc1Cn1c(CO)nc2ccccc21,1.92% (inactive),–
Cc1cccc(C(=O)NCC(=O)OCC(=O)N(C)CC(=O)Nc2ccccc2Cl)c1,-24.1% (inactive),–
CCOc1ccc(OCc2ccc(C(=O)N(C)c3ccccc3)o2)cc1,-9.61% (inactive),–
CN1CN(C)c2ccc([N+](=O)[O-])c3cccc1c23,41.2% (inactive),–
CCCOc1ccc(Cc2c(O)nc(N)[nH]c2=O)cc1C,-17.1% (inactive),–
COC(=O)c1ccc(CSc2nncn2C)cc1,23% (inactive),–
COc1ccc(F)cc1C(=O)COC(=O)c1n[nH]c(=O)c2ccccc12,-26.4% (inactive),–
CCN(CC)CCN(C(=O)c1cccc([N+](=O)[O-])c1)c1nc2ccc(OC)cc2s1,30.2% (inactive),–
Cc1sc2ncn(CC(=O)NCCCC(=O)N3CCN(c4ccccc4F)CC3)c(=O)c2c1C,-28.1% (inactive),–
CCn1c(SCC(=O)Nc2sc(C)c(C)c2C#N)nnc1C1CC1,4.09% (inactive),–
O=c1c2ccccc2cnn1Cc1n[nH]c(=S)n1-c1ccccc1F,24.1% (inactive),–
O=C(Oc1ccc([N+](=O)[O-])cc1)c1ccc(Cl)c(S(=O)(=O)N2CCCCC2)c1,-10.5% (inactive),–
Cc1nc(-c2nnc(SCC(=O)Nc3cc(C(F)(F)F)cc(C(F)(F)F)c3)n2C)cs1,25.6% (inactive),–
CC(=O)N1c2ccc(S(=O)(=O)N3CCC(C(=O)NC4CCCCC4C)CC3)cc2CC1C (stereo not drawn),-7.95% (inactive),–
COc1ccc(C(=O)/C=C/c2cccnc2)c(OC)c1,45% (inactive),–
Cc1ccc(OCCOc2cccc(/C=N/NC(N)=O)c2)cc1,-1.16% (inactive),–

SMILES,"activity change, negative = inhibition",Potency
CCCc1ccc(OCC(O)CN2CCN(CCO)CC2)cc1 (stereo not drawn),–,10.4 µM (active)
Cc1sc2nc(SCC(N)=O)n(C)c(=O)c2c1C,92.6% (inactive),–
Cc1ccccc1CSCCNC(=O)c1ccc(Cl)c(S(=O)(=O)N2CCOCC2)c1,–,13.1 µM (active)
CN(c1ccccc1)S(=O)(=O)c1ccc(NC(=O)COc2ccccc2)cc1,0.845% (inactive),–
CCOC(=O)c1c(NC(=O)CSc2nnc(Cc3csc(N)n3)n2C)sc(C)c1C,18.3% (inactive),–
COc1ccc(S(=O)(=O)N2CCC(C(=O)N3CCc4ccccc4C3)CC2)cc1OC,–,8.28 µM (active)
Cc1cc(C)cc(NC(=O)c2cccc(NC(=O)C3C4CC5OC(=O)C3C5C4)c2)c1 (stereo not drawn),–,0.0738 µM (active)
COc1ccc(C2Nc3ccccc3C(=O)N2c2ccc(F)cc2)cc1Cn1nnc2ccccc21 (stereo not drawn),–,9.28 µM (active)
COc1cccc(CN(C)CC(=O)NCc2ccccc2Cl)c1OC,-23.3% (inactive),–
CN(C)S(=O)(=O)c1cccc(NC(=O)COC(=O)/C=C/c2cccs2)c1,55.6% (inactive),–
O=C(O)CC1(CC(=O)Nc2cccc(C(F)(F)F)c2)CCCC1,24.4% (inactive),–
CCOc1ncccc1C(=O)NCCc1ccc(OC)cc1,-2.75% (inactive),–
CN(C)c1ccc(CNC(=O)CN2C(=O)COc3ccc(S(=O)(=O)N4CCCC4)cc32)cc1,12.7% (inactive),–
COc1nc(Oc2ccc(=O)n(C)n2)nc(N(C)C)n1,–,3.7 µM (active)
O=C(c1cccs1)N1CCN(C(=O)N2CCOCC2)CC1,-9.34% (inactive),–
O=C(Nc1ccn(Cc2ccc(F)cc2)n1)c1ccncc1,–,9.28 µM (active)
Cc1cc(N2CCCC2)n2nc(C)c(-c3ccccc3)c2n1,61.6% (inactive),–
CCn1c(-c2ccncc2)n[nH]c1=S,19.2% (inactive),–
O=C(Nc1cccc(Cl)c1N1CCOCC1)c1ccc2c(c1)OCCO2,47.9% [at 5.75 µM] (inactive),–
O=C(N/N=C/C=C/c1ccccc1)C1CC1(c1ccccc1)c1ccccc1 (stereo not drawn),–,10.4 µM (active)
Fc1cnc(N2CCOCC2)nc1NCc1ccccc1,–,2.94 µM (active)
Cc1nc([N+](=O)[O-])cn1CC(=O)Nc1ccc(Cl)cc1,-3.85% (inactive),–
O=C(NCC(c1ccco1)N1CCc2ccccc2C1)c1ccccc1Cl (stereo not drawn),-4.98% (inactive),–
CC(=O)c1c(N2CCOCC2)nc(=S)n(-c2cc(C)ccc2C)c1C,0.824% (inactive),–
O=C(CSC(=S)N1CCOCC1)c1cc(Br)cc(Br)c1O,26.6% (inactive),–
CN1/C(=C\C(=O)c2cccnc2Cl)C(C)(C)c2ccccc21,-19.4% (inactive),–

SMILES,"activity change, negative = inhibition",Potency
Cn1c(=O)c2c(nc(SCCNS(=O)(=O)c3ccccc3)n2C)n(C)c1=O,–,14.7 µM (active)
O=C(Cn1nnc2ccccc2c1=O)NCc1ccc(Cl)cc1,81.2% (inactive),–
Cc1c(Cl)c([N+](=O)[O-])nn1CCCC(=O)Nc1cc(Cl)ccc1Cl,-31.1% (inactive),–
NS(=O)(=O)c1ccc(CCNC(=O)CNC(=O)Cc2ccccc2)cc1,12.5% (inactive),–
Cc1cccc(C(=O)NNC(=O)CSc2nnc(C(C)C)n2C)c1,19% (inactive),–
COc1ccc(OC)c(C2C3=C(N=c4s/c(=C\c5cccc(O)c5)c(=O)n42)c2ccccc2CC3)c1 (stereo not drawn),–,2.08 µM (active)
Cc1cc(O)c(C2(O)C(=O)Nc3ccccc32)cc1C (stereo not drawn),27% (inactive),–
CCOc1cccc2cc(C(=O)OCC(=O)Nc3c(C)cccc3CC)c(=O)oc12,5.09% (inactive),–
CC(C)(C)c1ccc(Oc2ccc(N)cc2)cc1,27.6% (inactive),–
CCOC(=O)NN1C(=O)c2ccccc2NC1c1ccccc1O (stereo not drawn),–,14.7 µM (active)
CC1=NNC(=O)C1CC(=O)N/N=C/c1ccncc1 (stereo not drawn),31.8% (inactive),–
COc1cc(CN2CCC(C(N)=O)CC2)ccc1OCc1ccccc1,60% (inactive),–
COc1cccc(N(CC(=O)NCc2ccccc2)C(=O)CCC(=O)Nc2nccs2)c1,-3.46% (inactive),–
C/C(N)=C(/C#N)C(=O)COC(=O)C1=NN(c2ccccc2)C(=O)CC1,30% (inactive),–
COC(=O)c1ccc2c(=O)n(CCN3CCOCC3)c(SCC(=O)Nc3cccc(OC)c3)nc2c1,–,13.1 µM (active)
O=C(O)c1ccc(-n2nc(-c3ccccc3)c3ccccc3c2=O)cc1,24.2% (inactive),–
COc1ccc(-c2c3c(=O)n(C)c(=O)n(C)c3cn2-c2cccc(OC)c2)cc1,13.8% (inactive),–
CC(NC(=O)C(=O)Nc1nccs1)c1ccccc1 (stereo not drawn),17.2% (inactive),–
Cc1cccc(N(C)C(=O)c2cc(S(=O)(=O)N3CCCCC3)c[nH]2)c1,-0.248% (inactive),–
Cc1ccc(-c2nc3ccccc3[nH]c2=O)cc1,111% (inactive),–
COc1cccc(Cn2cc(/C=N/NC(=O)c3cc(O)cc(O)c3)c3ccccc32)c1,-22.1% (inactive),–
CCC1CCCCN1C(=S)Nc1ccc(C(C)=O)cc1 (stereo not drawn),22.3% (inactive),–
C[C@@H](NC(=O)OC(C)(C)C)c1nnc(S(=O)(=O)Cc2ccccc2)o1,19.6% (inactive),–
COc1ccc(S(=O)(=O)N2CCN(C(=O)c3cccs3)CC2)cc1OC,43.7% (inactive),–
COc1ccc(NC(=O)CN(C)C(=O)c2ccc(COc3ccccc3)o2)cc1,-4.52% (inactive),–
COc1ccc(CN2CC(C(=O)NC3CCCCC3)CC2=O)cc1 (stereo not drawn),23.7% (inactive),–

SMILES,"activity change, negative = inhibition",Potency
CCCCN(C(=O)C1=NN(c2cc(C)ccc2C)C(=O)CC1)c1c(N)n(CCC)c(=O)[nH]c1=O,-27.3% (inactive),–
C/C(=N\NC(=S)NC(C)C)c1ccc(C(C)(C)C)cc1,–,3.7 µM (active)
O=C(c1ccccc1F)N1CCN(S(=O)(=O)c2ccc(Br)cc2)CC1,-20% (inactive),–
CC(C)Cc1nnc(NC(=O)CCc2ccccc2)s1,-25% (inactive),–
CCN1C(=S)N[C@@H](c2cccc(C(F)(F)F)c2)C(C(=O)OC)=C1C,76.3% (inactive),–
CCOc1ccc(S(=O)(=O)N2CCCCC2)cc1NC(=O)CN1CCCC1c1cccs1 (stereo not drawn),–,4.65 µM (active)
COc1ccc(S(=O)(=O)N2CCCC2CNC(=O)C(=O)NC2CC2)cc1 (stereo not drawn),2.54% (inactive),–
COc1ccc(CCOC(=O)CNC(=O)c2ccc(Cl)cc2Cl)cc1,-13.4% (inactive),–
O=C(Nc1ccccc1-c1nc2ccccc2[nH]c1=O)c1cccs1,-24.4% (inactive),–
COc1ccc(C2CC(c3ccc(Cl)cc3Cl)Nc3nc(N)nn32)cc1OC (stereo not drawn),1.9% (inactive),–
O=C(C1=C[C@H](c2coc3ccccc3c2=O)C[C@H](OCc2ccc(CO)cc2)O1)N1CCOCC1,-21.6% (inactive),–
Brc1ccccc1C1N=C(c2ccccc2)NO1 (stereo not drawn),189% (inactive),–
O=C(COC(=O)c1cc(S(=O)(=O)N2CCOCC2)ccc1Cl)NCCc1ccccc1,9.09% (inactive),–
CCOc1ccccc1Nc1ccc2nonc2c1[N+](=O)[O-],17.1% (inactive),–
CC(C)Oc1ccc(/C=N/NC(=O)c2nnn(-c3nonc3N)c2CN(C)C2CCCCC2)cc1,38.5% (inactive),–
CC1CCCN(C(=O)CN2C(=O)c3ccccc3S2(=O)=O)C1 (stereo not drawn),309% (inactive),–
COc1ccc(CNS(=O)(=O)c2ccc(-c3cnc(C4CC4)o3)cc2)cc1,–,10.4 µM (active)
COc1cccc(-c2cccc(NC(=O)C3CCN(C4CCC4)CC3)c2)c1,30.6% (inactive),–
C=CCn1c(SCn2nnc3ccccc3c2=O)nnc1-c1ccc(Cl)cc1,–,11.7 µM (active)
O=C(NC1CCN(C(=S)NCc2ccco2)CC1)c1ccc(F)cc1,–,2.94 µM (active)
CN(Cc1c(F)cccc1Cl)C(=O)CNC(=O)c1ccc2c(c1)OCO2,20.4% (inactive),–
O=C(CCn1c(=S)[nH]c2cc3c(cc2c1=O)OCO3)NCc1ccc(Cl)cc1,–,11.7 µM (active)
CCN1C(=O)/C(=C\N2CCN(c3cccc(Cl)c3)CC2)SC1=S,51.9% (inactive),–
Cc1ccc(S(=O)(=O)N(CC(=O)Nc2cccc([N+](=O)[O-])c2)Cc2ccc(Cl)cc2)cc1,35.2% (inactive),–
COCCN(C(=O)CCC(=O)Nc1nccs1)C(C(=O)NCCC(C)C)c1ccc(F)cc1 (stereo not drawn),20% (inactive),–
